Sampled rows, rich in hits. Any-hit rate of the full collection: about 22%.
CYP2C19 inh: blockers of cytochrome P450 2C19 activity – biochemical, luminescence, ADME assay, primary screen | CYP2C19 Supersomes, luciferin-H EGE luminescence, 30 min | P33261 | 96,000 compounds, 21% hits | inhibition, % at 5 µM;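 active means CYP2C19 inhibition above a set limit at 5 µM in the primary screen, cut at about 50% in these data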;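 further: plate controls were negative control wells for no effect and 2.5 mM tranylcypromine positive control for full effect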
Target sequence (P33261 whole entry, looked up): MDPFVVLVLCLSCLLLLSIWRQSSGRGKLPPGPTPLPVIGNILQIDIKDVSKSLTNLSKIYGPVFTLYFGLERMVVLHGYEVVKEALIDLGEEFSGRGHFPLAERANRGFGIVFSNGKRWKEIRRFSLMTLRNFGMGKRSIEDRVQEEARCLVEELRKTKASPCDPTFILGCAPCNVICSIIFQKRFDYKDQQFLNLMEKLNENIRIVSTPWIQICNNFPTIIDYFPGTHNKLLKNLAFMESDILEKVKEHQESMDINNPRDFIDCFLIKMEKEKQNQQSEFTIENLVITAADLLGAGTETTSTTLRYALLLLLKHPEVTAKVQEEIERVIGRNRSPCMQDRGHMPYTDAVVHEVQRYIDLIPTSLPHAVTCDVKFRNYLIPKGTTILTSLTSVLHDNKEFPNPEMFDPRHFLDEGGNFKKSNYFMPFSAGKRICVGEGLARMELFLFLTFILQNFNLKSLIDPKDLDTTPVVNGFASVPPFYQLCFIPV
CYP2C9 activ: human CYP2C9 activators, primary screen, biochemical, luminescence; AID 1024, 2008; 96,000 compounds, 1.4% hits; recombinant CYP2C9, luciferin-H conversion; stronger effect = higher value; factor 1 = untreated enzyme, 0 = blocked; activation factor at 5 µM;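 active means activation factor of 2 or more for CYP2C9 at a 5 µM dose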;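 further: 0 = sulfaphenazole-blocked wells and 1 = vehicle-only wells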
CYP2C9 inh: blockers of cytochrome P450 2C9 activity – biochemical, luminescence, ADME assay, primary screen | inhibition, % at 5 µM | P11712 | 96,000 compounds, 20% hits | CYP2C9 Supersomes, luciferin-H conversion;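 active means blocking of liver enzyme CYP2C9 beyond about 50% at 5 µM, limit read from the data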
CYP2C19 act: human CYP2C19 activators, primary screen, biochemical, luminescence; recombinant CYP2C19, luciferin-H EGE luminescence; stronger effect = higher value; 0 = fully inhibited enzyme, 1 = untreated enzyme; 96,000 tested, under 10 active; Cytochrome P450 2C19 (Homo sapiens), P33261; activation factor at 5 µM; AID 1025, 2008;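 active means activation factor of at least 2 at 5 µM in the primary screen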;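 further: 0 = wells with 2.5 mM tranylcypromine and 1 = vehicle-only wells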
Measles CPE: compounds protecting cells from measles virus cytopathic effect, primary screen, measles RdRp inhibitor project, single point, MLSMR library, absorbance. Measles virus-infected cells, CPE protection. protection (pct of control), % at 4 µM. 140,000 compounds, 1.5% hits. AID 841, 2007; in the data active means protection mostly above about 24%, no sharp cut-off; inactive means mostly below about 26%
An asterisk follows results filed as active.

For CCCc1cc(-c2n[nH]c(C(=O)OCC)c2-c2cscn2)c(O)cc1O the results were CYP2C19 inh 55.6*, CYP2C9 activ 0.3, CYP2C9 inh 66.7*, CYP2C19 act 0.4 and Measles CPE 3.1.
Cn1cc(C(=O)NCN2CCCCC2)c2ccccc21 was read as CYP2C19 inh 3.1, CYP2C9 activ 1.1, CYP2C9 inh -8.6, CYP2C19 act 1 and Measles CPE 0.4.
Screening Cc1ccc(-n2c(SCc3ccc(C#N)cc3)nnc2-c2ccccn2)cc1 returned CYP2C19 inh 50.5*, CYP2C9 activ 0.5, CYP2C9 inh 50.8*, CYP2C19 act 0.5 and Measles CPE 16.8.
Screening Cc1cccc(-c2noc(CN(C(=O)C(c3ccccc3)c3ccccc3)C(C)C)n2)c1 returned CYP2C19 inh 10.7, CYP2C9 activ 0.5, CYP2C9 inh 51.3*, CYP2C19 act 0.9 and Measles CPE 6.1.
Screening O=C(NCc1cccnc1)c1ccc2c(c1)OCO2 returned CYP2C19 inh 5.1, CYP2C9 activ 1.1, CYP2C9 inh -9.4, CYP2C19 act 0.9 and Measles CPE 23.9.
For Cc1ccccc1-c1nc(CN2CCC(C(=O)NCc3cccs3)CC2)c(C)o1 the results were CYP2C19 inh 30.7, CYP2C9 activ 0.6, CYP2C9 inh 42.0, CYP2C19 act 0.7 and Measles CPE 10.9.
`CCN(CC)c1ccc(NC(=O)c2ccccc2F)cc1` gave CYP2C19 inh 19.9, CYP2C9 activ 3*, CYP2C9 inh -200.0, CYP2C19 act 0.8 and Measles CPE 1.9.
`Cc1ccc(NC(=O)COc2ccc3oc4c(c3c2)CCCC4)nc1` gave CYP2C19 inh 31.4, CYP2C9 activ 0.4, CYP2C9 inh 55.2*, CYP2C19 act 0.7 and Measles CPE 8.6.
`N#C/C(=C/c1ccc(Br)s1)C(=O)NCCc1c[nH]c2ccccc12` gave Measles CPE 16.9.
`O=c1c(C(c2nnnn2C2CCCCC2)N2CCCCC2)coc2ccc(Cl)cc12` (configuration not stated) gave CYP2C19 inh 51.7*, CYP2C9 activ 0.7, CYP2C9 inh 27.7, CYP2C19 act 0.5 and Measles CPE 15.6.
`O=C(c1cc(-c2ccccc2)on1)N1CCCC1` gave CYP2C19 inh 10.6, CYP2C9 activ 1.2, CYP2C9 inh -21.9, CYP2C19 act 0.9 and Measles CPE 19.4.
CCOC(=O)c1cnc2cc(Cl)c(OC)cc2c1NCC1CCCO1 (configuration not stated) was read as CYP2C19 inh 28.3, CYP2C9 activ 0.3, CYP2C9 inh 69.9*, CYP2C19 act 0.7 and Measles CPE 1.8.
For COc1ccc(C2Nc3ccccc3C(=O)N2Cc2ccco2)cc1COc1ccccc1F (configuration not stated) the results were CYP2C19 inh 90.0*, CYP2C9 activ 0, CYP2C9 inh 99.4*, CYP2C19 act 0.1 and Measles CPE 3.3.
Screening COc1ccccc1NC(=O)CSc1nc(C)c2c(c1C#N)CCCC2 returned CYP2C19 inh 21.9, CYP2C9 activ 0.8, CYP2C9 inh 18.8, CYP2C19 act 0.8 and Measles CPE 5.9.
Screening O=C(NN1CCOCC1)c1cc(-c2ccccc2)nc2ccccc12 returned CYP2C19 inh 0.6, CYP2C9 activ 0.9, CYP2C9 inh 10.2, CYP2C19 act 1 and Measles CPE 7.6.
Screening CCCCN(C(=S)NC(=O)c1cc(OC)c(OC)c(OC)c1)c1c(N)n(Cc2ccccc2)c(=O)[nH]c1=O returned Measles CPE 12.8.
`COc1ccc(-n2nnnc2-c2cccnc2)cc1` gave CYP2C19 inh 55.0*, CYP2C9 activ 0.8, CYP2C9 inh 23.7, CYP2C19 act 0.4 and Measles CPE 1.3.
Screening O=C(Nc1ccc2nc[nH]c2c1)c1ccco1 returned CYP2C19 inh 1.6, CYP2C9 activ 1, CYP2C9 inh 4.2, CYP2C19 act 1 and Measles CPE 52.7*.
Screening COc1ccc2cnn(-c3ccccc3C)c(=O)c2c1OC returned Measles CPE 3.1.
Screening CN(C)CC1CCCCC1C1(O)c2ccccc2CSc2sccc21 (configuration not stated) returned Measles CPE 8.9.
Screening O=C(Oc1cccc([N+](=O)[O-])c1)c1cc(-c2ccccc2)nc2ccccc12 returned CYP2C19 inh 1.9, CYP2C9 activ 0.8, CYP2C9 inh 17.9, CYP2C19 act 1 and Measles CPE 16.9.
For O=C(Cc1ccc(-n2c(=O)[nH]c3ccccc3c2=O)cc1)N1CCN(c2ccccc2)CC1 the results were CYP2C19 inh 2.9, CYP2C9 activ 0.9, CYP2C9 inh 8.1, CYP2C19 act 1 and Measles CPE 3.4.
For Cc1cc(C)c(C(=O)CSc2nc(C)cc(C)c2C(N)=O)c(C)c1 the results were Measles CPE 18.5.
For CCOC(=O)N1CCN(C(=O)c2ccccc2Oc2ccccc2)CC1 the results were CYP2C19 inh 42.4, CYP2C9 activ 0.1, CYP2C9 inh 94.4*, CYP2C19 act 0.6 and Measles CPE 5.3.
`COc1cccc(C2C(C#N)=C(N)Oc3c2oc(CO)cc3=O)c1` (configuration not stated) gave Measles CPE 8.2.
CC1(C)CC(=O)C(C=NCCN2CCN(C(=S)Nc3ccc(F)cc3)CC2)=C(O)C1 was read as CYP2C19 inh 75.2*, CYP2C9 activ 0.8, CYP2C9 inh 18.5, CYP2C19 act 0.2 and Measles CPE 12.8.
For Cc1sc2nc(C(C)C)nc(SCC(=O)N3c4ccccc4CC3C)c2c1C (configuration not stated) the results were Measles CPE 3.2.
For CCCCNC(=O)Nc1nnc(-c2ccc(Cl)cc2)o1 the results were CYP2C19 inh -13.1, CYP2C9 activ 1.1, CYP2C9 inh -8.6, CYP2C19 act 1.1 and Measles CPE 2.6.
`Oc1[nH]c2ccccc2c1C=Nc1ccc2c(c1)OCO2` gave CYP2C19 inh 19.4, CYP2C9 activ 0.9, CYP2C9 inh 8.7, CYP2C19 act 0.8 and Measles CPE 6.1.
Oc1cccc(Nc2nc(NCC3CCCO3)c3ccccc3n2)c1 (configuration not stated) was read as CYP2C19 inh 50.7*, CYP2C9 activ 0.4, CYP2C9 inh 60.1*, CYP2C19 act 0.5 and Measles CPE 1.7.

Screening results from PubChem.
